# Reference: publication PMC5540273 (PLoS ONE, 2017)
# Test system: T1, DRAK1
# T1 construct: gene STK17A
# Details: concentration: 1 μM, replicates: in singlicate; n = 1
# 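Further: KINOMEscan kinase panel screen.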
row,SMILES,%Inh [%]
1,CSc1nn2c(=O)cc(N3CCOCC3)nc2n1Cc1cccc(Cl)c1Cl [GSK2347225],4
2,CS(=O)(=O)CCNCc1nc(-c2ccc3ncnc(Nc4ccc(OCc5cccc(F)c5)c(Cl)c4)c3c2)cs1.Cl [GW583340],7
3,Nc1nc(-c2ccc3c(N)n[nH]c3c2)cc(N2CCC[C@@H](C(=O)Nc3ccccc3)C2)n1.O=C(O)C(F)(F)F.O=C(O)C(F)(F)F [GSK2288359],55
4,C[C@H]1CC[C@@H](C(=O)Nc2ccccc2)CN1c1cc(-c2ccc3c(N)n[nH]c3c2)nc(N)n1 [GSK2283293],97.9
5,CN1CCC(n2cnc(-c3ccc(F)cc3)c2-c2ccnc(NC3CCNCC3)n2)CC1 [SB-229482],0
6,COc1ccc(-c2nc3n(c2-c2ccncc2)CCC3)cc1 [SKF-104493],0
7,Cc1cc(N2CCC(NS(=O)(=O)c3ccc(F)cc3)CC2)nc(Nc2cccc(C#N)c2)n1.O=C(O)C(F)(F)F [GSK1653537],3
8,CCc1nc(-c2cccc(N(C)S(=O)(=O)c3ccccc3)c2)c(-c2ccnc(Nc3ccc(N4CCN(C(C)=O)CC4)nc3)n2)s1 [GSK1645895],3
9,Nc1n[nH]c2nnc(-c3ccccc3)cc12 [SB-517389],0
10,CCC(CC)(CC)n1cnc2c(N)ncnc21 [SKF-97620],7

# Test system: T2, DRAK2
# T2 construct: gene STK17B
# Details: concentration: 1 μM, replicates: in singlicate; n = 1
row,SMILES,%Inh [%]
1,c1ccc(-c2ccc3c(-c4ccnc(Nc5ccc6c(c5)OCCO6)n4)cnn3n2)cc1 [GW818941],0
2,CCCc1ccc(S(=O)(=O)NC2CCN(c3ccnc(Nc4ccc(OC)cc4)n3)C2)cc1 (stereo not drawn) [GSK1379737],0
3,Clc1cccc(-c2nc(Nc3ccncc3)c3ccccc3n2)c1 [GW873004],10
4,Cc1ccc(O)cc1Nc1cc(C(F)(F)F)nc2ccc(-c3ccncc3)cc12 [GW630823],11
5,COc1cc2ncnc(Nc3ccc(OCc4ccccc4Br)c(Cl)c3)c2cc1OC.Cl [GI261590],0
6,Clc1ccc(-c2cc(-c3c[nH]nc3-c3ccccn3)ccn2)cc1 [GW681251],0
7,CC(C)(C)OC(=O)NC1CCCN(c2cc(-c3ccc4c(N)n[nH]c4c3)nc(N)n2)C1 (stereo not drawn) [GSK2286096],0
8,Cc1cccc(-c2nc(Nc3ccc4[nH]nnc4c3)c3ccccc3n2)n1 [GW867587],0
9,O=C(Nc1ccccc1)Nc1ccc(Oc2ccc3nccn3n2)cc1,0
10,CNc1nccc(-c2c(-c3ccc(F)cc3)ncn2CCCN2CCOCC2)n1 [SB-222516],15
11,Fc1cccc(COc2ccc(Nc3ncnc4sc(-c5ccc[nH]5)cc34)cc2Cl)c1 [GW707818],0
12,O=C(Nc1ccccc1F)NC1CCN(c2ccnc(Nc3ccc(F)cc3)n2)C1 (stereo not drawn) [GSK1379722],0
13,Cl.Cl.c1ccc(-c2cc3ccncc3cc2OC2CCNCC2)cc1 [GSK1122999],0
14,Fc1cccc(COc2ccc(Nc3ncnc4cc[nH]c34)cc2Cl)c1,6
15,COC(=O)c1cccc(NC(=O)NCCNc2ccnc(Nc3ccc(F)cc3)n2)c1 [GSK1379883],0
16,CN1c2ccc(-c3ccc(C(=O)NCCO)cc3)cc2-c2[nH]ncc2S1(=O)=O,29
17,CC(C)(C)c1ccc(-n2cnc3c(N)ncnc32)cc1 [SKF-97263],5
18,Nc1nc(-c2cccnc2)c(-c2ccnc3ccccc23)s1 [GW684083],0

row,SMILES,%Inh [%]
1,CSc1ccc(NC2=C(c3ccccc3Cl)C(=O)NC2=O)cc1 [SB-342411],0
2,Cc1ccc(C)c(NC(=O)NCCNc2ccnc(Nc3ccc(F)cc3)n2)c1 [GSK1379878],3
3,COc1ccc(-c2oc3ncnc(N)c3c2-c2ccc(OC)cc2)cc1 [SB-589132],0
4,Cl.Cn1ccc(-c2cccc(Nc3ccnc4cc(-c5nccs5)ccc34)c2)n1 [GW525701],10
5,Cn1cc(-c2ccc3c(c2)CCN3C(=O)Cc2cccc(C(F)(F)F)c2)c2c(N)ncnc21 [GSK2606414],0
6,FC(F)(F)c1cc(Nc2nccc(-c3c(-c4ccc(Cl)cc4)nn4ncccc34)n2)ccc1Cl [GW829351],0
7,O=C(CCO)NCCn1ccc2ncnc(Nc3ccc(Oc4cccc(C(F)(F)F)c4)c(Cl)c3)c21,0
8,COc1ccc(NC(=O)Nc2ccc(C)c(-c3ccc(C(=O)Nc4ccncc4)cc3)c2)cc1 [GSK1398475],8
9,CSc1nn2c(=O)cc(N3CCOCC3)nc2n1Cc1cccc(Cl)c1Cl [GSK2347225],0
10,CS(=O)(=O)CCNCc1nc(-c2ccc3ncnc(Nc4ccc(OCc5cccc(F)c5)c(Cl)c4)c3c2)cs1.Cl [GW583340],17
11,Nc1nc(-c2ccc3c(N)n[nH]c3c2)cc(N2CCC[C@@H](C(=O)Nc3ccccc3)C2)n1.O=C(O)C(F)(F)F.O=C(O)C(F)(F)F [GSK2288359],0
12,C[C@H]1CC[C@@H](C(=O)Nc2ccccc2)CN1c1cc(-c2ccc3c(N)n[nH]c3c2)nc(N)n1 [GSK2283293],64
13,CN1CCC(n2cnc(-c3ccc(F)cc3)c2-c2ccnc(NC3CCNCC3)n2)CC1 [SB-229482],0
14,Cc1cc(N2CCC(NS(=O)(=O)c3ccc(F)cc3)CC2)nc(Nc2cccc(C#N)c2)n1.O=C(O)C(F)(F)F [GSK1653537],0
15,CCc1nc(-c2cccc(N(C)S(=O)(=O)c3ccccc3)c2)c(-c2ccnc(Nc3ccc(N4CCN(C(C)=O)CC4)nc3)n2)s1 [GSK1645895],0
16,Nc1n[nH]c2nnc(-c3ccccc3)cc12 [SB-517389],0
17,CCC(CC)(CC)n1cnc2c(N)ncnc21 [SKF-97620],25
